# Laboratory results published in paper PMC7862700, “An all-to-all approach to the identification of sequence-specific readers for epigenetic DNA modifications on cytosine”.
# Legend:
# Test in all cases: DAPPL (digital affinity profiling via proximity ligation, sequencing); 10 mM Tris-HCl pH 7.5, 50 mM NaCl, 1 mM DTT, 4% glycerol, room temperature, 30 min; GST-TFs on glutathione beads, 16-mer random dsDNA library, 0.1% formaldehyde crosslink after washing; high values mean tight binding
# FLI1 = molecular target: T1, FLI1 (Homo sapiens, UniProt Q01543 1-452); details: protein: recombinant; tags: N-terminal GST; dsDNA, one strand shown
# T1 sequence: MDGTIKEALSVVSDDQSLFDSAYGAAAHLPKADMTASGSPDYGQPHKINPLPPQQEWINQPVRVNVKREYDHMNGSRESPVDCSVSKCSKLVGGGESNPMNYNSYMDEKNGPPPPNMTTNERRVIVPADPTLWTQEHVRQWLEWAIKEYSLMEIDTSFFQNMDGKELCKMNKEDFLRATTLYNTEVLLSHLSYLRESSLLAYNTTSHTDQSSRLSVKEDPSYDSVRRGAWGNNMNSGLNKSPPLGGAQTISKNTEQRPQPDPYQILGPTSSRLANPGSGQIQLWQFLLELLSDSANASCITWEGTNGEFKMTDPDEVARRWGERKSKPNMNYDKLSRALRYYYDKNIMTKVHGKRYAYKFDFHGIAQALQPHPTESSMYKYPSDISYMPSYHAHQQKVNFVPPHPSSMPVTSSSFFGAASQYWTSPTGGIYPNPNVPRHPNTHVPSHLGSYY
# Outline: (§1)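 Binding signal is defined as a hexamer's read frequency for one factor over its frequency for the tag-only sample. To obtain reads, GST-fused human transcription factors were expressed in yeast, captured on glutathione beads, barcoded with DNA and pooled with that sample. Pools met 200 nmole of a 16-mer random double-stranded DNA library in Tris/NaCl/DTT/glycerol buffer for 30 min at room temperature before washing, 0.1% formaldehyde crosslinking, proximity ligation (BsaI/T4 ligase, 1 h, 37 °C), PCR and Illumina NextSeq500 sequencing.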
# ELK1 = molecular target: T2, ELK1 (Homo sapiens, UniProt P19419 1-428); details: protein: recombinant; tags: N-terminal GST; dsDNA, one strand shown
# T2 sequence: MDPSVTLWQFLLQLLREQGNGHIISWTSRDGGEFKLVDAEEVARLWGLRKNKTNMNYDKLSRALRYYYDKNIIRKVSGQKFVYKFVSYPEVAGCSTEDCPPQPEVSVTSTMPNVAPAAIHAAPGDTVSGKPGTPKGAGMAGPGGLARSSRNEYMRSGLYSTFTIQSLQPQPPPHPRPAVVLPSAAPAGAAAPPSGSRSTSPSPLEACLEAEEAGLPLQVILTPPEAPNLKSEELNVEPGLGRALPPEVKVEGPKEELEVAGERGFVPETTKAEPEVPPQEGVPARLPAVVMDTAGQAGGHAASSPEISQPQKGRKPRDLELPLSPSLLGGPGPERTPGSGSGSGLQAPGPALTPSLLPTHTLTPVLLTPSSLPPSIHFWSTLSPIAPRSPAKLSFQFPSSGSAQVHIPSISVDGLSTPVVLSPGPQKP
# Outline: as §1
# GABPA = molecular target: T3, GABPA (Homo sapiens, UniProt Q06546 1-454); details: protein: recombinant; tags: N-terminal GST; dsDNA, one strand shown
# T3 sequence: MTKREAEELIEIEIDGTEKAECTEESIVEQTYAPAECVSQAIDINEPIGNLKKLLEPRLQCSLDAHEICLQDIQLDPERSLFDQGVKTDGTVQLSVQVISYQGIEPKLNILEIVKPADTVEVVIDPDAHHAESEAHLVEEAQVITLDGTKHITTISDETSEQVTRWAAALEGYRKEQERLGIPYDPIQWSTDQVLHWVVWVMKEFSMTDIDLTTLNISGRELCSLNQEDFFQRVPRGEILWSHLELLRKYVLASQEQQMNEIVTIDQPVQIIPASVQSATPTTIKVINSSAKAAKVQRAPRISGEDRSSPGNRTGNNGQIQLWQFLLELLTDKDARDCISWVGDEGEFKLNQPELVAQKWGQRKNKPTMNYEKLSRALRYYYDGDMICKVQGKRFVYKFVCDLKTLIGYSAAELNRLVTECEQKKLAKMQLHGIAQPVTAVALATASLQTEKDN
# Outline: as §1
# ERG = molecular target: T4, ERG (Homo sapiens, UniProt P11308 1-479); details: protein: recombinant; tags: N-terminal GST; dsDNA, one strand shown
# T4 sequence: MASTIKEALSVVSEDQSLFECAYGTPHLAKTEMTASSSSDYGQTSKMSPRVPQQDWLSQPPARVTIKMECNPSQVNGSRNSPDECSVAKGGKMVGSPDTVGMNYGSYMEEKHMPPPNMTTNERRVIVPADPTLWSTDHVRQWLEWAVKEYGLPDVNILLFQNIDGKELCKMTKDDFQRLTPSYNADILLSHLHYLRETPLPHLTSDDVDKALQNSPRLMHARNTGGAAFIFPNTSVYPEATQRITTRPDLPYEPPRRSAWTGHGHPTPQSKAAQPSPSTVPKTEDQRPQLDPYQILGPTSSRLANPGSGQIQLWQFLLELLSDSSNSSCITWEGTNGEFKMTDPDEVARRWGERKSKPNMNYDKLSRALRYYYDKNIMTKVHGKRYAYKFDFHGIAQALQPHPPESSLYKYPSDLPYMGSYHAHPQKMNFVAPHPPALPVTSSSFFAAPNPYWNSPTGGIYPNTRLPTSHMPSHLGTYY
# Outline: as §1
# ELF1 = ELF1 (Homo sapiens, UniProt P32519 1-619); details: protein: recombinant; tags: N-terminal GST; dsDNA, one strand shown
# ELF1, sequence (P32519 whole entry): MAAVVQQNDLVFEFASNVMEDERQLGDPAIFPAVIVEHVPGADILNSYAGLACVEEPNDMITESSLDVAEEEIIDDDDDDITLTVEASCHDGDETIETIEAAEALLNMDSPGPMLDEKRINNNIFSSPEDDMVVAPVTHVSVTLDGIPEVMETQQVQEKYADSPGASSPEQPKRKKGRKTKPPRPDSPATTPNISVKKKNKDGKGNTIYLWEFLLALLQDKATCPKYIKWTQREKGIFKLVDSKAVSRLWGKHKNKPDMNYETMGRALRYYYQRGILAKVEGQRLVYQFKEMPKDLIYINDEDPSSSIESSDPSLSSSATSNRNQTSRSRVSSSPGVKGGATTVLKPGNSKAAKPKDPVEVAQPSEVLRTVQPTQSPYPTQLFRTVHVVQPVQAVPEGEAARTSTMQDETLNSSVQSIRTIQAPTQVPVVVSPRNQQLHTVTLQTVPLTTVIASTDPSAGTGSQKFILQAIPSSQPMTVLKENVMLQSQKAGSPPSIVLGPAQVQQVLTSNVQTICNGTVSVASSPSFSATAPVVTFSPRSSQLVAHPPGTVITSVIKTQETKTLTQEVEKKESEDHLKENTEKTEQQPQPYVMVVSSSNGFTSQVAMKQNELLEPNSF
# Outline: as §1
# EHF = molecular target: T5, EHF (Homo sapiens, UniProt Q9NZC4 1-300); details: protein: recombinant; tags: N-terminal GST; dsDNA, one strand shown
# T5 sequence: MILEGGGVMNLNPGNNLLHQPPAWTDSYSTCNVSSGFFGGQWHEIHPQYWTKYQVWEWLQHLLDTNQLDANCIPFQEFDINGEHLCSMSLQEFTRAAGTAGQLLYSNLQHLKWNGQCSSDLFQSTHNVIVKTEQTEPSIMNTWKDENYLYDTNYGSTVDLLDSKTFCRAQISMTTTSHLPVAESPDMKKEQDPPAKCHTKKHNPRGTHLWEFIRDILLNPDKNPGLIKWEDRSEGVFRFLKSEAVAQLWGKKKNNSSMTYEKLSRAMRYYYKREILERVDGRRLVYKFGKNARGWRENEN
# Outline: as §1
# SPI1 = SPI1 (Homo sapiens, UniProt P17947 1-270); details: protein: recombinant; tags: N-terminal GST; dsDNA, one strand shown
# Outline: as §1
# SPIB = SPIB (Homo sapiens, UniProt Q01892 1-262); details: protein: recombinant; tags: N-terminal GST; dsDNA, one strand shown
# SPIB, sequence (Q01892 whole entry): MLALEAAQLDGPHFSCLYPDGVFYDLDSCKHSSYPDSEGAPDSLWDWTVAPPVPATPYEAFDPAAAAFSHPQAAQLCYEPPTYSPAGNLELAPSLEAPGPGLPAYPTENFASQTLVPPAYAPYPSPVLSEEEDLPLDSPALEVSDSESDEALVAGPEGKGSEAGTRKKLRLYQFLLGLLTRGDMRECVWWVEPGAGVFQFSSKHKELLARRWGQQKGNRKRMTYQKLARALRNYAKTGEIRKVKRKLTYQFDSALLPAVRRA
# Outline: as §1
# ELK3 = molecular target: T6, ELK3 (Homo sapiens, UniProt P41970 1-407); details: protein: recombinant; tags: N-terminal GST; dsDNA, one strand shown
# T6 sequence: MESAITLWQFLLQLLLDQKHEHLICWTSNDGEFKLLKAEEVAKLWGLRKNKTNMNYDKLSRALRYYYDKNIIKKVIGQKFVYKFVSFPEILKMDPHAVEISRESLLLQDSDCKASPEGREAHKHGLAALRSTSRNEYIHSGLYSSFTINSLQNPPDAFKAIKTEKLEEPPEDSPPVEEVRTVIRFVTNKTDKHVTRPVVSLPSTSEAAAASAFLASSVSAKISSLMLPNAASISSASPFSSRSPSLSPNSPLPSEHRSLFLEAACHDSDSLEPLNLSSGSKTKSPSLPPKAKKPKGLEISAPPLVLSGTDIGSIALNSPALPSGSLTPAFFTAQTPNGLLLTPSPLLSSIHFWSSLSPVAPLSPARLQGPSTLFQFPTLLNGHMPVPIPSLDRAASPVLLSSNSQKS
# Outline: as §1
# FEV = molecular target: T7, FEV (Homo sapiens, UniProt Q99581 1-238); details: protein: recombinant; tags: N-terminal GST; dsDNA, one strand shown
# T7 sequence: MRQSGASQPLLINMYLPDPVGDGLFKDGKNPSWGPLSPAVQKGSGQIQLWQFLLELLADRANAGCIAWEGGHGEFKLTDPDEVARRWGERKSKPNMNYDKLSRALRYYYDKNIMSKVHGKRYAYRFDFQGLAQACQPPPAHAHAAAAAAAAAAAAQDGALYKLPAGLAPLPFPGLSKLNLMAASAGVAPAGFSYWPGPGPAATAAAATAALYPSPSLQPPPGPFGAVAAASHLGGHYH
# Outline: as §1
# ETV5 = ETV5 (Homo sapiens, UniProt P41161 1-510); details: protein: recombinant; tags: N-terminal GST; dsDNA, one strand shown
# ETV5, sequence (P41161 whole entry): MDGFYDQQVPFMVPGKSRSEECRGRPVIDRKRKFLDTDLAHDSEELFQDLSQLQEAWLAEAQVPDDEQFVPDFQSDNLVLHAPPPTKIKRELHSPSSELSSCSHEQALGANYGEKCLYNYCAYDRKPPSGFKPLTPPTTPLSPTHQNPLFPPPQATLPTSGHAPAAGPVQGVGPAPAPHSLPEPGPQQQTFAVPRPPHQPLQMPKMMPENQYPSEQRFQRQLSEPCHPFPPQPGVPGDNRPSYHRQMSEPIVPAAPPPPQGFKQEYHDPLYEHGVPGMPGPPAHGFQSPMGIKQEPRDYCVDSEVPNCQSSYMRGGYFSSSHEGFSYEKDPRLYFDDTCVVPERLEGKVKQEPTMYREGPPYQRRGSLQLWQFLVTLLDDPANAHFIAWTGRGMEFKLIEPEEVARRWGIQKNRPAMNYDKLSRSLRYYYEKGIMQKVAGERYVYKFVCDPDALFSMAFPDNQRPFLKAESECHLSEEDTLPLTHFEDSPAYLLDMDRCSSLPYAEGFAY
# Outline: as §1
# HSF1 = HSF1 (Homo sapiens, UniProt Q00613 1-529); details: protein: recombinant; tags: N-terminal GST; chain copies: 3; dsDNA, one strand shown
# HSF1, sequence (Q00613 whole entry): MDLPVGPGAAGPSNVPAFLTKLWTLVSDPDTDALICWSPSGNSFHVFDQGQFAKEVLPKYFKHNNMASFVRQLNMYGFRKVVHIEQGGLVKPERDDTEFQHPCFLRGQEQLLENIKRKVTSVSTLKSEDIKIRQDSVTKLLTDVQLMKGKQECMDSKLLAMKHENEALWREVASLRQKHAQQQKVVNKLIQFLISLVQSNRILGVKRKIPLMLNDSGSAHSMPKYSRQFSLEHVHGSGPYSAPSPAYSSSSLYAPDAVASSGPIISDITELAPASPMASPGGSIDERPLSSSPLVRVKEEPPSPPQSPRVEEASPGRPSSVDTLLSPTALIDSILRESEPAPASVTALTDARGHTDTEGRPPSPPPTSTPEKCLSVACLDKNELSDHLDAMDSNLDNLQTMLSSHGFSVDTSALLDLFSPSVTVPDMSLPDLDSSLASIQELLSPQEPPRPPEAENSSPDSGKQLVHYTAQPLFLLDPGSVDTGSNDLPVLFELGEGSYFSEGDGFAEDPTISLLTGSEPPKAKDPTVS
# Outline: as §1
# SPIC = molecular target: T8, SPIC (Homo sapiens, UniProt Q8N5J4 1-248); details: protein: recombinant; tags: N-terminal GST; dsDNA, one strand shown
# T8 sequence: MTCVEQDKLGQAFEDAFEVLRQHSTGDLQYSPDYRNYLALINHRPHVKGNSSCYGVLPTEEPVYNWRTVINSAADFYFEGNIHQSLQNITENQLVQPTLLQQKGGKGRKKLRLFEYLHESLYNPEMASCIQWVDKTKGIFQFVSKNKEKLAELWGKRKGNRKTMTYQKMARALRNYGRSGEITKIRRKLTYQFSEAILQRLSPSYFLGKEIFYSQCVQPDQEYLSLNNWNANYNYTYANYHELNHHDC
# Outline: as §1
# ELF4 = ELF4 (Homo sapiens, UniProt Q99607 1-663); details: protein: recombinant; tags: N-terminal GST; dsDNA, one strand shown
# ELF4, sequence (Q99607 whole entry): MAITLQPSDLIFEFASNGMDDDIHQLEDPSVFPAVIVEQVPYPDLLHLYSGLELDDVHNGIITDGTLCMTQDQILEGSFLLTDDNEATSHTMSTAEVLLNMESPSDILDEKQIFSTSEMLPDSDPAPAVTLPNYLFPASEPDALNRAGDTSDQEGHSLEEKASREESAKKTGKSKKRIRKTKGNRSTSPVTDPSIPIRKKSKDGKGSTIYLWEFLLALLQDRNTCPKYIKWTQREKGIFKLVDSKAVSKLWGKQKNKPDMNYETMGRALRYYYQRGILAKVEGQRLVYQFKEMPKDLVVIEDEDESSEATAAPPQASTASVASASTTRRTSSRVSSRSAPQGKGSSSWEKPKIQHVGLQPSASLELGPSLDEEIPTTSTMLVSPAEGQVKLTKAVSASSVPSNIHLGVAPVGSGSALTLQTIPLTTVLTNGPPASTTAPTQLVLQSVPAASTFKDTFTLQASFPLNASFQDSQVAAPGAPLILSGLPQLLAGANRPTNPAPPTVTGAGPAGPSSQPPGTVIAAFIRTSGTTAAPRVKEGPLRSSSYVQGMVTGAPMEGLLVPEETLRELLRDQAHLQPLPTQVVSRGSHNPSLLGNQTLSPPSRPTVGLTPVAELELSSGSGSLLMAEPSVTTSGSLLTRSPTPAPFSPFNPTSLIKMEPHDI
# Outline: as §1
# ELK4 = molecular target: T9, ELK4 (Homo sapiens, UniProt P28324-2 1-405); details: protein: recombinant; tags: N-terminal GST; dsDNA, one strand shown
# T9 sequence: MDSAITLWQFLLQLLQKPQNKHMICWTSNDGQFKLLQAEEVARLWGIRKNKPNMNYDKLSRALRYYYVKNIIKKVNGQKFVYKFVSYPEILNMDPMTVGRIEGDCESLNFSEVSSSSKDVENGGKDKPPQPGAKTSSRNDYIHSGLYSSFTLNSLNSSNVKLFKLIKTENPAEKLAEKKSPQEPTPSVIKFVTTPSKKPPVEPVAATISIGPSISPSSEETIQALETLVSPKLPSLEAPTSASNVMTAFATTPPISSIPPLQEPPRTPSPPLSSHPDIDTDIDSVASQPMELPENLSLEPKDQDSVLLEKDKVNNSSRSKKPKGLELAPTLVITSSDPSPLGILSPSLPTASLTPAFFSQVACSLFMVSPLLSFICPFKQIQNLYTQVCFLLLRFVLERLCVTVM
# Outline: as §1
# ETV2 = molecular target: T10, ETV2 (Homo sapiens, UniProt O00321 1-342); details: protein: recombinant; tags: N-terminal GST; dsDNA, one strand shown
# T10 sequence: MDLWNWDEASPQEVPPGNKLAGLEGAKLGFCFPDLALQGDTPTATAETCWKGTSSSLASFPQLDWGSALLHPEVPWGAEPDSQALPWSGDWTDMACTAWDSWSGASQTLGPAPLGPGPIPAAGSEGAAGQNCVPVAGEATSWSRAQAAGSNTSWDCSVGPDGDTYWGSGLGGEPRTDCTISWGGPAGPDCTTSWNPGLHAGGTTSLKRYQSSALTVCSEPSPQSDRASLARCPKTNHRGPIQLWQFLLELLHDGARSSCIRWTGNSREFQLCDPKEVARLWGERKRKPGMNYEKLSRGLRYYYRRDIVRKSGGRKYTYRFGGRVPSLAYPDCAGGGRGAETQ
# Outline: as §1
# ELF3 = molecular target: T11, ELF3 (Homo sapiens, UniProt P78545 1-371); details: protein: recombinant; tags: N-terminal GST; dsDNA, one strand shown
# T11 sequence: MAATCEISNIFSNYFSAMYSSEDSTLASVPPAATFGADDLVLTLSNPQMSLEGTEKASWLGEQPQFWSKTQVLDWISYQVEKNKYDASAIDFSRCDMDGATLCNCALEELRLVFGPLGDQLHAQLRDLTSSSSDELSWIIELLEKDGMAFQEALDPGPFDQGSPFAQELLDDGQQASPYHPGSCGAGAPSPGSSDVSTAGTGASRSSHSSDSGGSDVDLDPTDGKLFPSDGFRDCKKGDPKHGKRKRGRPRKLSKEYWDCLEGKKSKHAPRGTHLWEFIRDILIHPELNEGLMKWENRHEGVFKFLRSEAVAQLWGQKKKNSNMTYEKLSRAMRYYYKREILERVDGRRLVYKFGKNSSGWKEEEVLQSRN
# Outline: as §1
# CRX = CRX (Homo sapiens, UniProt O43186 1-299); details: protein: recombinant; tags: N-terminal GST; dsDNA, one strand shown
# CRX, sequence (O43186 whole entry): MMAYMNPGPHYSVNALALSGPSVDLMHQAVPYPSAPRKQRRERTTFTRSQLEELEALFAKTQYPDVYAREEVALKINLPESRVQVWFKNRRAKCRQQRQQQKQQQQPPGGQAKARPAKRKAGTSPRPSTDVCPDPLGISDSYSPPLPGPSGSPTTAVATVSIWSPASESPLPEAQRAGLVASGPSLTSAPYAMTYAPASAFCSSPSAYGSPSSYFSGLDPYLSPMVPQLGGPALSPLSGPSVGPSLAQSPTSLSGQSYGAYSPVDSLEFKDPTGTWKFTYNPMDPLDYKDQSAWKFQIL
# Outline: as §1
# ETV1 = ETV1 (Homo sapiens, UniProt P50549 1-477); details: protein: recombinant; tags: N-terminal GST; dsDNA, one strand shown
# ETV1, sequence (P50549 whole entry): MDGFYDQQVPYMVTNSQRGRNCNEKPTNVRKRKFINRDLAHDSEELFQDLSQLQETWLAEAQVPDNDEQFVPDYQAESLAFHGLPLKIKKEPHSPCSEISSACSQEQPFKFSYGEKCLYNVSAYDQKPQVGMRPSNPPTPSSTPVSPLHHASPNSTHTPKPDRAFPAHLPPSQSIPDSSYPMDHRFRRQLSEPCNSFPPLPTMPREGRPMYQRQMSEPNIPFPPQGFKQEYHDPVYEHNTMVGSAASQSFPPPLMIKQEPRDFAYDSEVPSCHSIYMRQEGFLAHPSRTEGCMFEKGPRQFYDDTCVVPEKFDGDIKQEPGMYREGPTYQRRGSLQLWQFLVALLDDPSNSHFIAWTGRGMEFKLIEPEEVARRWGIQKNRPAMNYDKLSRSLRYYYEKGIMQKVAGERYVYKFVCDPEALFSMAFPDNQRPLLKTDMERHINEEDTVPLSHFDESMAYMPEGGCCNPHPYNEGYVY
# Outline: as §1
sequence,measurement,setting,value
CCGTTT,binding signal,FLI1,"1.47 fold enrichment (6-mer frequency, TF over GST control)"
same,binding signal,ELK1,"1.36 fold enrichment (6-mer frequency, TF over GST control)"
same,binding signal,GABPA,"1.33 fold enrichment (6-mer frequency, TF over GST control)"
same,binding signal,ERG,"1.57 fold enrichment (6-mer frequency, TF over GST control)"
same,binding signal,ELF1,"1.29 fold enrichment (6-mer frequency, TF over GST control)"
same,binding signal,EHF,"1.33 fold enrichment (6-mer frequency, TF over GST control)"
same,binding signal,SPI1,"1.56 fold enrichment (6-mer frequency, TF over GST control)"
same,binding signal,SPIB,"1.39 fold enrichment (6-mer frequency, TF over GST control)"
same,binding signal,ELK3,"1.35 fold enrichment (6-mer frequency, TF over GST control)"
same,binding signal,FEV,"1.48 fold enrichment (6-mer frequency, TF over GST control)"
same,binding signal,ETV5,"1.44 fold enrichment (6-mer frequency, TF over GST control)"
same,binding signal,HSF1,"1.12 fold enrichment (6-mer frequency, TF over GST control)"
same,binding signal,SPIC,"1.44 fold enrichment (6-mer frequency, TF over GST control)"
same,binding signal,ELF4,"1.36 fold enrichment (6-mer frequency, TF over GST control)"
same,binding signal,ELK4,"1.33 fold enrichment (6-mer frequency, TF over GST control)"
same,binding signal,ETV2,"1.31 fold enrichment (6-mer frequency, TF over GST control)"
same,binding signal,ELF3,"1.44 fold enrichment (6-mer frequency, TF over GST control)"
same,binding signal,CRX,"1.06 fold enrichment (6-mer frequency, TF over GST control)"
same,binding signal,ETV1,"1.38 fold enrichment (6-mer frequency, TF over GST control)"
